Measurements as given in the supplement of paper PMC12645437, “Orthogonal IMiD-Degron Pairs Induce Selective Protein Degradation in Cells” (ACS Chemical Biology, 2025).
In all, about 8,300 sequences were measured (“log2 fold change of degron read counts, EGFP-low vs EGFP+ sorted cells (limma voom), compound-induced degradation”: median about -1.1, highest 2% from about 3.2 on). For the sample, the highest values were picked, then their nearest neighbours and some sequences at random.

T1: CRBN, Q96SW2
T1 chain: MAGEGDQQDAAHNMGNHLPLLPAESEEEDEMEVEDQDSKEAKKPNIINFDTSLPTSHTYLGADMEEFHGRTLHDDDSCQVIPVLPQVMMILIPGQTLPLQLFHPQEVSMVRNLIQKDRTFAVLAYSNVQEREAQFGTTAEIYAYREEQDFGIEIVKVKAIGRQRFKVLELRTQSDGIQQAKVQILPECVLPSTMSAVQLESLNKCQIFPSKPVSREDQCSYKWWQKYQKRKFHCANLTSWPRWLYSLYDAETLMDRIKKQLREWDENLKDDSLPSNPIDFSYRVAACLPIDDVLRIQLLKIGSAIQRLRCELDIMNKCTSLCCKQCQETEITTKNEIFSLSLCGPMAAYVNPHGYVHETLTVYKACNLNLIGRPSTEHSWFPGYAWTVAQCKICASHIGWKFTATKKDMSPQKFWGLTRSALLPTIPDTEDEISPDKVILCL


Biological target: T1, CRBN, Q96SW2
Assay: log2 fold change of degron read counts, EGFP-low vs EGFP+ sorted cells (limma voom), compound-induced degradation; higher = more compound-induced degradation of the degron-EGFP fusion; degrons are variants of IKZF1/3 zinc finger 2; compound dose not given here
Conditions: Jurkat, 18 h
[1] = compound: compound 19 (5-tert-butyl-thalidomide)
[2] = compound: compound 22 (5-morpholino-thalidomide)
[3] = compound: compound 33 (diphenyl IMiD analogue)
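Also: pooled lentiviral library of zinc finger degron-EGFP fusions in mCherry-positive Jurkat cells, FACS-sorted after compound exposure, with degron abundance counted by next-generation sequencing.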

Sequence	log2 fold change of degron read counts [1]	log2 fold change of degron read counts [2]	log2 fold change of degron read counts [3]	log2 fold change of degron read counts (compound: thalidomide)
FGCEICGAFFTQKGNLLRHIKL [46F_47G_49E_50I_52G_53A_54F_55F_67L_, Q9UKT9]	2.48	1.05	2.58	0.0705
FECPVCGADFTQKGNLLRHIKL [46F_47E_49P_50V_52G_53A_54D_55F_67L_, Q9UKT9]	-1.59	-1.56	2.05	2.24
FICEVCGAQFTQKGNLLRHIKL [46F_47I_49E_50V_52G_53A_54Q_55F_67L_, Q9UKT9]	-0.278	2.8	2.99	2.69
FRCEVCGAQFTQKGNLLRHIKL [46F_47R_49E_50V_52G_53A_54Q_55F_67L_, Q9UKT9]	0.18	0.339	1.48	1.56
FACEVCGAQFTQKGNLLRHIKL [46F_47A_49E_50V_52G_53A_54Q_55F_67L_, Q9UKT9]	3.49	2.06	0.981	0.73
FYCEVCGAQFTQKGNLLRHIKL [46F_47Y_49E_50V_52G_53A_54Q_55F_67L_, Q9UKT9]	3.53	3.57	2.99	1.94
FQCEVCGAQFTQKGNLLRHIKL [46F_47Q_49E_50V_52G_53A_54Q_55F_67L_, Q9UKT9]	0.659	2.56	2.21	3.77
FWCEVCGAQFTQKGNLLRHIKL [46F_47W_49E_50V_52G_53A_54Q_55F_67L_, Q9UKT9]	3.44	3.79	2.82	2.03
FNCEVCGAQFTQKGNLLRHIKL [46F_47N_49E_50V_52G_53A_54Q_55F_67L_, Q9UKT9]	2.48	1.07	0.414	0.334
FHCEVCGAQFTQKGNLLRHIKL [46F_47H_49E_50V_52G_53A_54Q_55F_67L_, Q9UKT9]	1.71	2.6	1.97	0.794
FVCEVCGAQFTQKGNLLRHIKL [46F_47V_49E_50V_52G_53A_54Q_55F_67L_, Q9UKT9]	0.146	2.74	2.92	2.99
FDCEVCGAQFTQKGNLLRHIKL [46F_47D_49E_50V_52G_53A_54Q_55F_67L_, Q9UKT9]	1.45	0.572	-0.0193	1.19
FECEVCGAQFTQKGNLLRHIKL [46F_47E_49E_50V_52G_53A_54Q_55F_67L_, Q9UKT9]	-0.548	-1.16	1.28	2.29
FSCEVCGAQFTQKGNLLRHIKL [46F_47S_49E_50V_52G_53A_54Q_55F_67L_, Q9UKT9]	2.77	2.35	1.32	1.33
FTCNQCGALFTQKGNLLRHIKL [46F_47T_49N_50Q_52G_53A_54L_55F_67L_, Q9UKT9]	-2.64	-2.95	-1.35	-2.16
FRCEICGRWFTQKGNLLRHIKL [46F_47R_49E_50I_52G_53R_54W_55F_67L_, Q9UKT9]	-2.31	-2.38	-1.89	0.776
FFCPICGHAFTQKGNLLRHIKL [46F_47F_49P_50I_52G_53H_54A_55F_67L_, Q9UKT9]	-0.981	-1.5	-0.604	-1.29
FHCNQCGACFTQKGNLLRHIKL [46F_47H_49N_50Q_52G_53A_54C_55F_67L_, Q9UKT9]	-1.49	-1.87	-1.86	-2.37
